Out of some 300,000 compounds screened, about 37,000 (12%) were called active. Many of the other results were omitted from the sample, so actives are more common in it than they were. Values without a mark were called inactive. Rule as the data show it: active = max response mostly above about 13% (no sharp cut-off); inactive = mostly below about 14%.

A short description of the assay: Cycloheximide Counterscreen for Small Molecule Inhibitors of Shiga Toxin. Also: read at 38.3 µM for the half of the compounds with a filed dose; 0% is about no effect. The following applies: cell reporter, cycloheximide protein synthesis inhibition counterscreen; hits give high values.
Take `Cc1cccc(-n2ncc(Cl)c(Cl)c2=O)c1`: the max response was -10%.
With `c1ccc2c(C[n+]3csc4ccccc43)cccc2c1` the figure was 9.31%; with `CCN(CC)c1ccc2cc(C(N)=O)/c(=N\NC(=O)c3ccncc3)oc2c1`, 5.35%.
With `O=CN1CCN(C2CC(=O)N(c3ccc4c(c3)OCO4)C2=O)CC1` (centres undefined) the figure was 11.4%; with `COc1ccccc1-n1ccnc1SCC(=O)NC(C)(C)C`, -1.32%.
To `O=C(O)C1CCN(C(=O)c2cc(F)cc3c2OCOC3)CC1` belongs -2.01%; to `CC(C)S(=O)(=O)c1csc(NC(=O)Nc2ccc(Cl)cc2)c1Cl`, 17.4% (active).
Regarding `COc1ccc(CNC(=O)C(Cc2ccccc2)n2cccc2)cc1` (centres undefined), the max response was -3.21%.
To `O=S(=O)(NC1CCCCC1N1CCC(O)CC1)c1ccc(Cl)cc1` (centres undefined) belongs -0.643%; to `CCCc1cc(=O)oc2c(C)c(OC(C)C(=O)NCC(O)c3ccccc3)ccc12` (centres undefined), -2.74%; to `CCC(=O)Nc1ccc2nc(C)n(Cc3ccccc3Cl)c(=O)c2c1`, -0.377%.
To `CCN(CC)c1ccc(C(=O)Nn2c(C)nc3ccccc3c2=O)cc1` belongs -2.07%; to `CC(=O)N[C@@H](C)C(=O)N1CCC(n2nccc2NC(=O)CCCc2ccccc2)CC1`, 24.6% (active); to `C[C@H]1[C@H]2c3nc4ccccc4n3C[C@H]1ON2C1CCCCC1`, 2.13%.
To `Cc1cc(OC(=O)c2ccc(OC(C)C)cc2)c([N+](=O)[O-])c(=O)[nH]1` belongs 10.8%; to `O=[N+]([O-])c1ccc2oc(-c3cccc(O)c3)nc2c1`, 46.9% (active); to `CCCCC(C(=O)NC(C)(C)C)N(Cc1ccccc1)C(=O)c1snc(C(N)=O)c1N` (centres undefined), -0.829%.
With `CCOC(=O)c1sc(C)c2c1NC(C)(c1cccc3ccccc13)NC2=O` (centres undefined), the max response is 0.788%.
Turning to `CCOC(=O)CSc1nnc(-c2cccc(Br)c2)o1`, the max response was -2.27%.
To `Cc1ccc(CSc2nnc(-c3cnccn3)n2C)cc1` belongs 10.9% (active).
To `CC(CC(=O)O)CC(=O)NNC(=O)c1cccc(Br)c1` (centres undefined) belongs -1.69%.
Turning to `N#Cc1ccc(/C=C2\CCn3c2nc2cc(C(=O)O)ccc2c3=O)cc1`, the max response is -2.31%.
To `O=C(NNC(=O)c1ccco1)Nc1ccccc1` belongs 12.6%.
With `C=CCN(C(=O)c1cc(C)cc(C)c1)C1(C(=O)Nc2ccccc2)CCN(C(C)C)CC1` the figure was 7.82%; with `O=C(OCC(=O)N1CCN(C(=O)c2ccco2)CC1)c1ccccc1Cc1ccccc1`, 34.9%; with `CC(=O)NNC1=Nc2ccccc2N(C)C(C)C1` (centres undefined), -2.23%.
Consider `Cc1ccc(C(=O)Nc2ccc(NC(=O)c3cccs3)cc2)c(C)c1`, for which the max response was 3.31%.
To `CC1CC(=O)N(CC(=O)Nc2cccc(Cl)c2)c2ccccc2S1(=O)=O` (centres undefined) belongs -1.52%; to `COC(=O)c1c(C)[nH]c(C(=O)/C=C/c2ccc(Cl)cc2)c1C`, 30.8% (active).
Take `O=C(NC(=S)N1CCN(Cc2ccccc2)CC1)c1ccccc1`: the max response was 10.6%.
To `O=C(CSc1nnc(Nc2ccccc2)s1)Nc1cccnc1Cl` belongs 2.36%; to `S=C(NCc1ccc2c(c1)OCO2)NCc1ccco1`, 28.4% (active); to `Cc1ccc2c(c1)N(C(=O)CCC(=O)NCc1cccnc1)CCO2`, -2.33%.
With `C#CCN1C(=O)C(O)(CC(=O)c2cc(OC)ccc2OC)c2ccccc21` (centres undefined), the max response was -0.954%.
To `Cc1cc(NC(=O)CCN2CCN(Cc3ccccc3)CC2)ccc1Br` belongs -0.903%; to `CC(C)Cn1c(=O)c2ccccc2n2c(CCC(=O)NCc3ccccn3)nnc12`, 15.7%.
As for `CCc1ccc(NC2Nc3cc(C)nn3S2)cc1` (centres undefined), the max response was 49.2% (active).
With `CCc1nn(CCCC(=O)NCc2ccc(C)cc2)c(=O)c2cc3occc3n12` the figure was 9.5%.
As to `COc1ccc(C(=O)NC2CC(C)(C)Cc3c2cnn3-c2ccccc2C)o1` (centres undefined), the max response is -0.937%.
To `COc1ccc(Cl)cc1C(=O)NNC(=S)NC(=O)/C=C/c1ccco1` belongs 0.62%; to `O=C(CC(n1cncn1)C(Cl)(Cl)Cl)c1ccc([N+](=O)[O-])cc1` (centres undefined), -2.22%; to `Cc1ccc(C)n1NC(=O)c1ccc([N+](=O)[O-])cc1`, -0.957%.
To `CC(=O)Nc1cccc(NC(=O)c2ccc3c(c2)CCN3S(C)(=O)=O)c1` belongs 2.48%; to `CC(C)C[C@H](NC(=O)C1CCC(CNC(=O)[C@@H]2CCCN2C(=O)OC(C)(C)C)CC1)C(=O)O` (some centres undefined), 0.405%; to `CCc1cccc(CC)c1NC(=S)Nc1ccc2cn[nH]c2c1`, -0.951%.
For the compound `O=C(CCOc1ccccc1)NCc1ccccc1`, the max response is -2.09%.
With `CCCOC1CCCN(C(=O)c2cc(COc3cncc(Cl)c3)on2)C1` (centres undefined) the figure was 40.2% (active); with `CCN(CC)S(=O)(=O)c1ccc(Cl)c(C(=O)NCCN2CCOCC2)c1`, -7.58%; with `N#Cc1c(-c2ccccc2)nc(SCc2ccc([N+](=O)[O-])cc2)[nH]c1=O`, -1.84%.
To `CCOC(=O)Cc1csc(NC(=O)CSc2ccc(Br)cc2)n1` belongs -1.14%.
For `Cc1[nH]n(-c2cccc(Cl)c2)c(=O)c1-c1ccc(Cl)cc1`, the max response was 12.1%.
On to `CCOc1ccc(Nc2nc(Cc3nnc(SCC(=O)c4ccc(C)cc4)o3)cs2)cc1`, for which the max response is -3.13%.
To `COc1cccc(NC(=O)[C@H](Cc2c[nH]c3ccccc23)NC(=O)[C@@H]2Cc3ccccc3CN2)c1` belongs 8.96%.
With `COc1ccc(OCc2n[nH]c(=S)n2N)cc1` the figure was 5.41%; with `O=C(Cc1cccs1)Nc1nnc(C2CC2)s1`, 8.46%; with `O=C1c2ccccc2C(=O)c2c1cccc2N1CCN(CCO)CC1`, 28.2% (active).
For the compound `O=C(Nc1ccccc1)c1ccc2c(c1)OCCCO2`, the max response was 41.3% (active).
With `Cc1cccc(N2CCN(C(=O)c3cnn4c(C(F)F)cc(-c5ccccc5)nc34)CC2)c1C` the figure was -1.97%; with `O=C(/C=C/c1ccc(Cl)c([N+](=O)[O-])c1)c1cccnc1`, 9.23%; with `CCOC(=O)c1c(C)[nH]c(C(=O)COc2ccc3c(c2)OCO3)c1C`, 18%.
With `O=C(c1cc2ccccc2s1)N1CCN(c2ccccn2)CC1` the figure was -0.772%; with `CCC(=O)Nc1ccc(C(=O)Nc2cc(C)on2)cc1`, 17.5% (active); with `Cc1nc(N)nc(SCc2ccc([N+](=O)[O-])cc2)c1N`, -1.9%.
With `CSc1ccc(C#N)cc1NC(=O)c1ccc(Cl)cc1` the figure was 6.79%; with `CC(=O)Nc1ccc(S(=O)(=O)N2N=NC3C2C2CC4C3(CN(C(=O)OC(C)(C)C)S4(=O)=O)O2)cc1` (centres undefined), 3.73%; with `CCOC(=O)c1cc(C)nc(S(C)(=O)=O)c1C#N`, 24.3% (active).
On to `O=C(Nc1cccn(Cc2c(Cl)cccc2Cl)c1=O)c1ccc(Cl)cc1`, for which the max response is 1.71%.
As to `O=C(NCC(=O)N1CCN(c2ccccc2F)CC1)c1cccs1`, the max response is 23.4% (active).
To `Cc1cccc(NC(=S)NCCc2ccc(F)cc2)c1C` belongs 6.6%; to `CCOc1ccc(C2/C(=C(/O)c3ccc4c(c3)CC(C)O4)C(=O)C(=O)N2CCCn2ccnc2)cc1` (centres undefined), 0.806%.
With `COc1ccc(C(=O)NCc2nnc(SCCOc3ccccc3)n2C)cc1` the figure was -1.69%.
For `Cc1ccccc1Nc1nc(N)nc(CSc2nnc3ccccn23)n1`, the max response is 13.9% (active).
As to `CCC1SC2=NCCN2C1(O)c1ccc(Cl)cc1` (centres undefined), the max response was -0.782%.
With `Cc1cccc(NC(=S)NCCN(C2CCCCC2)C2CCCC2)c1` the figure was -7.35%; with `CC(=O)Nc1ccc(NC(=O)CN2CCCC(C)C2)c(Cl)c1` (centres undefined), 22.7% (active).
`COc1ccc(S(=O)(=O)n2nc(C)c(S(=O)(=O)N3CCOCC3)c2C)cc1`: the max response was -1.99%.
With `CC(=C1C(=O)c2ccccc2C1=O)N1CCN(c2ccccn2)CC1` the figure was 4.62%.
Take `COc1ccccc1C(=O)NNC(=O)CCN1C(=O)/C(=C\c2ccccc2)SC1=S`: the max response is -3.61%.
To `Cc1ccc2ccc3c(c2n1)NS(=O)(=O)c1ccccc1-3` belongs 9.31%; to `O=C(Nc1ccc(S(=O)(=O)N2CCCCC2)cc1)C1CC(=O)N(c2ccc(F)cc2)C1` (centres undefined), -1.91%; to `CC(=O)CCC(=O)c1ccc2ccccc2c1`, 48.4% (active).
To `NC(=O)C1CCN(C(=O)CC2C(=O)NCCN2Cc2cccc(Oc3ccccc3)c2)CC1` (centres undefined) belongs -2.74%.
With `C=C(C)CSc1nnc(-c2ccc(C)cc2)n1N` the figure was 37.8% (active).
Take `Cn1c(SCC(=O)c2ccc(F)cc2)nnc1-c1ccccn1`: the max response was 6.35%.
To `CCc1cccc(NC(=S)N(CCN(C)C)C2CCN(C(C)C)CC2)c1` belongs -3.94%.
Regarding `Cc1c(C=O)c2ccccn2c1C(=O)c1ccncc1`, the max response is -6.15%.
In the case of `CCCc1cc(-c2nc(-c3ccc(C)cc3)cs2)ccn1`, the max response was 39.7% (active).
To `CCOC(=O)c1cc2sccc2n1Cc1ccc(C#N)cc1` belongs -2.12%; to `CCOc1ncccc1C(=O)OCc1cn2cc(Cl)ccc2n1`, 9.62%.
With `O=C(Cc1ccc2c(c1)CCCC2)Nc1ccccc1Cl` the figure was 15.4% (active); with `O=C(Nc1cc(C(F)(F)F)ccc1Cl)c1cc(C2CC2)on1`, -4.3%; with `CC1(C)C(C=C(Cl)Cl)C1C(=O)NC(O)C(=O)c1ccccc1` (centres undefined), -3.63%.
To `O=C(O)c1ccc(NC(=O)C2CCCCC2)cc1` belongs -1.35%; to `Cn1c(=O)c2c(nc(N3CCCCCC3)n2CC(=O)c2ccc(Br)cc2)n(C)c1=O`, 4.19%; to `Cn1cnc([N+](=O)[O-])c1Sc1ccccc1`, -3.34%.
Turning to `COc1cccc2c(C)c(C(=O)O)[nH]c12`, the max response was 33.1% (active).
With `CCN(CC)CCN1C(=O)C(=O)/C(=C(/O)c2cnn(-c3ccccc3)c2C)C1c1cccs1` (centres undefined) the figure was 49.4% (active).
In the case of `COCCNC(=O)C1CCN(C(=O)C2CC(=O)N(c3ccc(C)cc3)C2)CC1` (centres undefined), the max response is 1.44%.
With `CCc1cccc(NC(=O)CCC(=O)O)c1` the figure was -2.1%.

Source of the values: PubChem BioAssay AID2314 (National Center for Advancing Translational Sciences (NCATS), 2010).
